# Compound activity deposited in PubChem BioAssay by National Center for Advancing Translational Sciences (NCATS).
# Shown are actives, neighbours in structure and some others; about 2% of the full set was active somewhere.
# Abeta rescue: restores growth of yeast expressing A-beta42 peptide; 410,000 compounds, 0.063% hits; Potency, µM (top dose mostly 46.1 µM), usual class: activators; yeast expressing A-beta42, growth rescue, OD600, 48 h; response scale: 0% DMSO, 100% iron-clioquinol control; AID 1347071; further: nearly all actives have a fitted effect of over 55% in size
#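 Yeast growth medium received pinned compounds, then yeast cells expressing toxic A-beta were added; plates incubated at 30 C for 48 hr. Growth read as absorbance at 600 nm, normalized to DMSO and equimolar FeCl3 plus clioquinol controls.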
# TDP43 rescue: TDP-43 toxicity inhibition in yeast; TDP-43 expressing yeast growth rescue, BacTiter-Glo, 24 h; Potency, µM (doses to about 46.1 µM), usual class: activators; 410,000 compounds, 1.8% hits; AID 652104; further: nearly all actives have a fitted effect of over 50% in size
#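 Cell-based yeast growth screen: TDP-43 expression induced in galactose, inoculum OD600=0.02 after raffinose pregrowth to mid-log. Read-out BacTiter-Glo luminescence at 24 hr, 30 deg C; inhibition of toxicity seen as signal increase.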
# Rango complex inh: prevents formation of the Rango-importin beta complex | Q14974 | Rango CFP/YFP FRET sensor + importin beta, 45 min | Potency, µM (titrated, usually from 92.2 µM) | 340,000 compounds, 0.031% hits; calls by dose curve; further: nearly all actives have a fitted effect of over 15% in size
#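 FRET biosensor Rango (snurportin 1 IBB between N-terminal EYFP and C-terminal Cerulean), 50 nM in PBS/1 mM DTT/0.02% Tween-20/0.1% BSA, preincubated 5 min RT with compound; 0.125 microM importin beta added, 45 min RT, CFP/YFP FRET ratio read.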
# S-ASM inh: inhibitors of human secretory acid sphingomyelinase | P17405 | placental ASM, HMU-PC fluorogenic substrate, 60 min | Potency, µM (doses to about 57.5 µM), actives largely listed as inhibitors | 340,000 compounds, 0.006% hits | AID 504937
# Target sequence (P17405 47-631 limits assumed): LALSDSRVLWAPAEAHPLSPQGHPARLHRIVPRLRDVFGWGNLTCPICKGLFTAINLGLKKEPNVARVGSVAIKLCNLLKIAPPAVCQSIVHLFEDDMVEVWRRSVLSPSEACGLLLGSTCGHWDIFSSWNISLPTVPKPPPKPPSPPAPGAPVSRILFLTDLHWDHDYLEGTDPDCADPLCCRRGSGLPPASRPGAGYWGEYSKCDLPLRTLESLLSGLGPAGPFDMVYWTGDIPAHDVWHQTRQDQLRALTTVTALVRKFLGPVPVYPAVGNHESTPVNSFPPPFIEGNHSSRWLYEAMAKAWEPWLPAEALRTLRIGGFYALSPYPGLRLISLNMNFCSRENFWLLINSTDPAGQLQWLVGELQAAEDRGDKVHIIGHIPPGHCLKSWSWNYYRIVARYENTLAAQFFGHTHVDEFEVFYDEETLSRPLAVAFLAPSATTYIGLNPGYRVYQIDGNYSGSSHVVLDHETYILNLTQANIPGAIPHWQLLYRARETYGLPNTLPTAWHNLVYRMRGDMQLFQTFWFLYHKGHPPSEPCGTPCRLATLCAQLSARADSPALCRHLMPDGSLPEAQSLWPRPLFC
#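 qHTS format. ASM enzyme prepared from human placenta hydrolyses the fluorogenic substrate HMU-PC0 (9 uM final) over 60 min at 37 °C after a 10 min compound preincubation.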
# Rango release inh: inhibitors of RanGTP-induced Rango-importin beta complex dissociation | O95149+P62826 | Biochemical FRET Rango-importin beta, RanGTP-induced dissociation | Potency, µM (highest dose often 46.1 µM) | 340,000 compounds, 0.071% hits | AID 540253; calls by dose curve; further: nearly all actives have a fitted effect of over 45% in size
#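 Compounds preincubate 5 min with complex of recombinant Rango and importin beta in PBS with 1 mM DTT. Ran (0.6 uM) loaded with 2 mM GTP plus 0.2 uM RCC1 starts dissociation; FRET is recorded 45 min later.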
# aSyn rescue: inhibitors of alpha-synuclein toxicity in yeast; Yeast expressing alpha-synuclein, growth rescue, BacTiter-Glo, 24 h; Potency, µM (series often up to 46.1 µM), actives largely listed as activators; 370,000 compounds, 0.14% hits; further: nearly all actives have a fitted effect of over 65% in size
#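 Galactose-induced alpha-syn yeast (OD600=0.02, raffinose-pregrown) + pinned cpd, 24 hr, 30 deg C; growth by BacTiter-Glo luminescence. Growth restoration scores as activation.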
# A number is an active result; n = inactive; u = inconclusive; x = not tested or not shown. Unless noted, the call rests on the fitted dose curve; in most records, active means well fitted curve in the direction sought with a large enough effect; inconclusive means small, poorly fitted or top-dose-only effect, or another doubt; inactive means no such curve, though single readings can be large; an effect the other way counts as inactive or inconclusive.
SMILES,Abeta rescue,TDP43 rescue,Rango complex inh,S-ASM inh,Rango release inh,aSyn rescue
COc1ccc(N2C(=O)/C(=C/c3ccc(C)o3)C(=O)NC2=S)cc1,n,7.1µM,u,n,n,n
Nc1c(C(=O)NCC2CCCO2)c2nc3ccccc3nc2n1Cc1ccco1 (stereo not drawn),n,n,u,n,u,n
COC(=O)C1(C(=O)OC)C[C@H](c2ccc(OC)cc2)N(Cc2ccccc2OC)[C@@H]1c1ccccc1,n,n,x,x,x,u
O=C(Oc1ccc(Cl)cc1)N1CCOCC1,n,20µM,n,n,n,n
COCOC1CCC2C3CCC4=CC(=O)CCC4=C3C=CC12C (stereo not drawn),n,n,u,n,21µM,n
CCOC(=O)c1ccc(N2C(=O)CC(N3CCC(O)(c4ccc(Br)cc4)CC3)C2=O)cc1 (stereo not drawn),n,u,n,n,n,n
C=C(C=O)C[C@@H]1C[C@H](O)C2OC3C[C@]4(C)OC5/C=C\CC6OC7C(CC=CCC6OC5CCCC4OC3CC2O1)OC1CC2OC3CC(=O)OC3C[C@@H](C)C[C@@]2(C)OC1C[C@@H]7C (stereo partly drawn),n,22µM,n,n,n,n
COC(=O)c1ccc(NC2=C(Cl)C(=O)OC2OC(=O)c2ccccc2)cc1 (stereo not drawn),n,22µM,n,n,n,n
CCCCNC(=O)/C(C#N)=c1\s/c(=C\c2ccccc2OC(F)F)c(=O)n1CCCOC,n,n,n,n,u,n
Cc1[nH]c2ccccc2c1C(=O)CN1CC=C(c2ccccc2)CC1,n,n,u,n,u,n
C[C@]12CC[C@H](O)C[C@@H]1CC[C@@H]1[C@@H]2CC[C@]2(C)C(=O)CC[C@@H]12,n,14µM,n,n,n,u
Cc1cccc(N2C(=O)/C(=C/c3ccc(CN(CCC#N)S(C)(=O)=O)o3)C(=O)NC2=S)c1,n,n,u,n,23µM,n
O=C(Nc1ccc(OC(=O)N2CCCC2)cc1)N1CCOCC1,n,n,n,n,n,n
CCC(=NCc1ccco1)c1c(O)n(C2CCCCC2)c(=O)[nH]c1=O,n,n,n,n,n,n
O=C(c1cc(-c2ccc(Cl)cc2)n(-c2ccc(Cl)cc2Cl)n1)N1CCOCC1,n,n,n,28µM,n,n
[Hg+][c]1ccccc1,x,x,x,x,x,n
CCCCN1C(=O)NC(=O)C2(Cc3c(nc4c(C)cccn4c3=O)N3CCc4ccccc4C32)C1=O (stereo not drawn),n,35µM,n,u,n,n
Cc1ccc(/C=C2\C(=O)NC(=S)N(c3cccc(F)c3)C2=O)o1,n,n,u,n,u,n
N#CC1c2ccccc2C=CN1C(=O)c1ccc(N(CCCl)CCCl)cc1 (stereo not drawn),n,n,x,x,x,7.9µM
C[C@]12CCC(=O)C(O)=C1CC[C@@H]1[C@@H]2CC[C@]2(C)C(=O)CC[C@@H]12,n,13µM,n,n,n,n
C=C(C=O)CC1CC(O)[C@]2(C)OC3C[C@@H]4OC5C[C@]6(C)O[C@]7(C)CCC8OC9C[C@]%10(C)OC(/C(C)=C\CO)C(O)CC%10OC9CC(C)C8OC7CC6O[C@]5(C)C/C=C\C4OC3CC2O1 (stereo partly drawn),n,n,n,n,n,n
Cc1c(CCC(=O)N2CCCCC2)c(=O)oc2cc3occ(C(C)(C)C)c3cc12,n,u,x,x,x,x
O=C(CN1CCN(C(=O)CNC(=O)c2ccc(-c3ccccc3)cc2)CC1)Nc1ccccc1Cl,n,u,x,x,x,n
Cc1ccc(Cl)cc1N1CCN(c2ncnc3c2nc2n3CCCC2)CC1,n,14µM,x,x,x,x
CC12CCC3C(CCCC4CC(=O)CCC43C)C1CCC2O (stereo not drawn),n,n,n,n,n,n
SMILES,Abeta rescue,TDP43 rescue,Rango complex inh,S-ASM inh,Rango release inh,aSyn rescue
COc1ccc(Nc2c(-c3cc(Br)ccc3O)nc3ncccn23)cc1OC,n,u,x,x,x,x
Nc1ccc(Br)cc1C(=O)c1ccccc1,n,16µM,u,n,n,u
C[C@H]1O[C@@H](O[C@H]2[C@@H](O)C[C@@H](O[C@H]3[C@@H](O)C[C@H](O[C@H]4CC[C@@]5(C)[C@H](CC[C@@H]6[C@@H]5CC[C@]5(C)[C@@H](C7=CC(=O)OC7)CC[C@]65O)C4)O[C@@H]3C)O[C@@H]2C)C[C@H](O)[C@@H]1O,x,x,x,x,x,n
CC12CCC3C(CCC4CC(=O)C(C(O)C(F)(F)F)CC43C)C1CCC2O (stereo not drawn),n,14µM,n,n,n,n
O=C(C(=O)N1CC=C(c2ccccc2)CC1)c1c[nH]c2ccccc12,n,16µM,u,n,n,u
Cc1ccc(-c2cc(C(F)F)n3ncc(C(=O)N4CCc5ccccc5C4)c3n2)cc1,n,16µM,n,n,n,n
C=Cc1cc(OC)c2c(c1)c(=O)oc1c2cc(OC)c2c(O)ccc(C3OC(C)C(O)C(C)(O)C3O)c21 (stereo not drawn),n,14µM,u,n,u,0.63µM
O=C(c1cc([N+](=O)[O-])ccc1N1CCNCC1)N1CCOCC1,n,n,n,n,n,n
Cc1cccc(NC(=O)Oc2ccc(Cl)c3cccnc23)c1,n,u,x,x,x,n
CCOC(=O)c1ccc(N2C(=O)CC(N3CCC(O)(c4ccc(Cl)cc4)CC3)C2=O)cc1 (stereo not drawn),n,5.6µM,n,n,n,n
CC(OC(=O)COc1ccc(Nc2ccccc2)cc1)C(=O)N(C)c1ccccc1 (stereo not drawn),u,n,n,n,n,n
CCC(=Nc1ccc(OC)cc1OC)c1c(O)n(C2CCCCC2)c(=O)[nH]c1=O,n,16µM,n,n,n,n
COc1cccc(NC(=O)N2CCc3nc(Nc4ccc(C(C)C)cc4)ncc3C2)c1,u,13µM,x,x,x,n
O=C(C1CCN(S(=O)(=O)c2ccc(Br)s2)CC1)N1CCN(c2ccc(F)cc2)CC1,n,u,x,x,x,x
C[C@]12CCC3[C@@H](CC[C@@H]4C[C@H](O)CC[C@]34C)[C@@H]1CCC2=O (stereo partly drawn),n,u,n,n,n,n
Nc1c(C(=O)NC2CCCC2)c2nc3ccccc3nc2n1CC1CCCO1 (stereo not drawn),n,13µM,u,n,u,n
c1ccc(N2CCN(c3ncnc4c3nc3n4CCCC3)CC2)cc1,n,u,x,x,x,x
